Sampled rows, rich in hits. Any-hit rate of the full collection: about 3.3%.
697 NFkB inh: inhibitors of the PMA/ionomycin-induced NF-kB reporter in 697 B cells. 0.33% of 330,000 active. 697 B-cell NF-kB luciferase reporter, 16 h. AID 435022. inhibition, % at 4 µM; in the data active means inhibition above about 35%
SMARCA2 activ: SMARCA2 function activation, primary screen. MG213 cells, MMTV-luciferase reporter, dexamethasone, overnight. activation, % at 9.1 µM. 1% of 370,000 active; in the data active means activation above about 7.8%;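 further: 0% = vehicle wells and 100% = reference activator wells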
esBAF inh: blocks esBAF chromatin remodeling in mouse ES cells. Bmi1-luciferase knock-in reporter, 24 h; 100% = twice the neutral-well signal. reporter increase, % at 12.5 µM. 2% of 350,000 active. AID 602393; in the data active means activation above about 40%; inconclusive means no clear call, values can overlap the other calls;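 further: 0% = median of the plate's neutral control wells and 100% = double that signal; a rise in the Bmi1 reporter signal indicates esBAF inhibition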
Jurkat NFkB inh: lowers PMA/ionomycin-induced NF-kB signal in Jurkat cells. PMA/ionomycin-induced NF-kB luciferase reporter, luminescence. inhibition, % at 4 µM. 0.53% of 330,000 active. AID 435003; in the data active means inhibition above about 50%
Gli-Sufu antag: Gli-Sufu pathway antagonism; inhibition, % at 5 µM; Sufu-KO-LIGHT fibroblasts, Gli luciferase reporter luminescence; 0.74% of 340,000 active;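 active means inhibition above about 55%, limit read from the data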;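 further: 0% = DMSO-treated cells and 100% = wells with medium but no cells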
Jurkat NFkB conf: lowers PMA/ionomycin-induced NF-kB signal in Jurkat cells | 27% of 2,700 active | shares compounds with Jurkat NFkB inh | inhibition, % at 4 µM | Jurkat NF-kB luciferase, 16 h | AID 435020;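 active means inhibition reaching about 45% at 4 µM in either replicate, limit read from the data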;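 further: plate controls were PMA/ionomycin stimulated DMSO wells for no effect and unstimulated DMSO wells for full effect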
697 NFkB conf: lowers PMA/ionomycin-induced NF-kB signal in 697 B cells. shares compounds with 697 NFkB inh. 697 B-cell NF-kB luciferase, 16 h. inhibition, % at 4 µM. 35% of 2,000 active. AID 449746; in the data active means inhibition mostly above about 28%, no sharp cut-off; inactive means mostly below about 22%
* = called active by the depositor; i = inactive; ? = inconclusive; / = no result given.

SMILES	697 NFkB inh	SMARCA2 activ	esBAF inh	Jurkat NFkB inh	Gli-Sufu antag	Jurkat NFkB conf	697 NFkB conf
O=C(C[C@H]1C[C@@H]2c3cc(NC(=O)C4CCC4)ccc3O[C@@H]2[C@@H](CO)O1)NCC(F)(F)F	/	/	7.8	/	/	/	/
O=c1c2ccccc2cnn1-c1ccc2ccccc2c1	-289.9	5.1	-17.1	-207.0	-82.8	-123.0	-293.9
CCOc1ccc(/C=C2\SC(=S)N(CCC(=O)O)C2=O)cc1	77.2*	-11.2	/	52.5*	18.9	61.0*	66.5*
Cc1c(C(=O)Nc2c(F)cccc2F)sc2ncn(CC(=O)N3CCCCC3)c(=O)c12	7.5	-0.4	-4.8	-3.8	-18.3	/	/
O=C(Nc1ccccc1Cl)Nc1ccccc1Cl	-1.7	-2.8	/	-13.6	-13.4	/	/
CC(=O)c1c(C)nn(C(=O)c2cccs2)c1C	11.0	-0.7	1.8	-0.3	-5.0	/	/
O=C(NCCc1ccncc1)[C@@H]1[C@@H](CO)[C@@H]2Cn3c(ccc(-c4cccc(F)c4)c3=O)[C@H]1N2	/	/	-3.8	/	/	/	/
O=C(C[C@@H]1C[C@@H]2c3cc(NC(=O)Nc4ccc(F)cc4)ccc3O[C@@H]2[C@@H](CO)O1)NCC1CC1	/	/	1.7	/	/	/	/
CC(C)(C)c1ccc(C(=O)NCCOc2ccccc2)cc1	-325.2	-1.3	-43.0	-111.9	42.1	/	-281.2
C[C@H](NC(=O)c1nc[nH]c1C(=O)N[C@@H](C)C(=O)OCc1ccccc1)C(=O)OCc1ccccc1	55.6*	1.5	4.6	51.3*	0.4	85.5*	60.0*
C[C@H]1O[C@@H](O[C@H]2[C@@H](O)C[C@H](O[C@H]3[C@@H](O)C[C@H](O[C@H]4CC[C@@]5(C)[C@H](CC[C@@H]6[C@@H]5C[C@@H](O)[C@]5(C)[C@@H](C7=CC(=O)OC7)CC[C@]65O)C4)O[C@@H]3C)O[C@@H]2C)C[C@H](O)[C@@H]1O	92.4*	-11.7	1.4	96.1*	-29.3	96.8*	92.7*
O=C1C=CC(O)(c2cc(=O)c3c(O)cc(O)cc3o2)C=C1	i	-7.3	-76.6	88.9*	47.4	70.8*	i
Cc1cccc(-c2cc3c(N=O)c4ccccc4c-3n[nH]2)c1	-339.0	6.5	/	-204.6	-69.6	-86.7	-335.8
CN1C(=O)c2cc(NC(=O)C3CC3)ccc2OC[C@H]2O[C@H](CC(=O)NCC3CCCCC3)CC[C@H]21	/	/	8.5	/	/	/	/
COc1ccc(CC(=O)Nc2ccc(-c3cn4ccccc4n3)cc2)cc1	-62.9	4.8	30.5	-39.6	-39.7	/	/
Cc1ccc(C2(C)NC(=O)N(CC(=O)Nc3ccccc3C(=O)NC3CCCC3)C2=O)cc1 (stereo not given)	-0.1	-1.6	/	7.9	0.7	/	/
COc1cc2c(cc1OC)-c1cc(Nc3ccccc3C)nc(=O)n1CC2	19.1	5.5	-4.5	-7.6	-5.0	/	/
C=C1/C=C(\C)[C@](C)(O)C[C@H](O)CC(=O)[C@H](O)[C@@H](O)[C@H](C)C[C@H](C)OC(=O)/C(C)=C/CC/C=C/[C@@H]2O[C@H]2C[C@H](C)C1	36.6*	/	/	56.9*	/	12.0	16.8
COc1ccc2cc3cc(C(=O)NCCN4CCc5ccccc5C4)sc3nc2c1	-81.9	-1.4	/	-57.7	-21.0	/	/
CC(SC(C)C(=O)NN=Cc1cccc(Cl)c1)C(=O)NN=Cc1cccc(Cl)c1 (stereo not given)	/	-7.2	1.4	/	7.2	/	/
O=C(Nc1ccc(N2CCN(C(=O)c3ccc(Cl)cc3)CC2)cc1)c1ccc2c(c1)OCCO2	38.6*	-6.1	-9.7	58.4*	36.4	57.3*	-39.9
CCCN1[C@H](C(=O)NC2CCC2)[C@@H](CO)[C@@H]2Cn3c(ccc(-c4ccccc4F)c3=O)[C@@H]21	/	/	0.5	/	/	/	/
COc1cccc(C(=O)Nc2ccc(F)cc2F)c1	-16.4	1.9	39.0	-52.4	-52.1	/	/
C[C@@H]1CN([C@@H](C)CO)C(=O)c2cc(NC(=O)Nc3ccccc3)ccc2O[C@@H](C)CCCCO[C@H]1CN(C)S(=O)(=O)c1ccc(Cl)cc1	/	/	-3.9	/	/	/	/
COc1ccccc1C(=O)NNC(=O)c1ccccc1[N+](=O)[O-]	6.6	-1.3	/	2.2	-3.0	/	/
O=C(/C=C/Nc1ccc(F)cc1Br)c1ccccc1	-343.5	-2.3	-53.3	-47.3	-18.7	/	-124.0
CC(C)(C)c1ccc(C(=O)NCCc2ccccc2)cc1	-239.9	3.5	-21.4	-184.6	/	-151.9	/
